Test results as given in PubChem BioAssay AID1159580 (chemical genetic matrix, 2015).
Several values for one entry are separate records, joined by “and”; a condition that tells them apart may be missing. Equal entries are not always repeated. About 2,000 (36%) of roughly 5,500 compounds were called active. Another 18% or so got no clear call; they are omitted. Cut-off read from the data, not from the text of the source: active = normalized growth mostly below about 0.91 (no sharp cut-off); inconclusive = no clear call, values can overlap the other calls; inactive = mostly above about 0.92. This is one part of the list.

Test: chemical genetic growth profiling, strain panel (AID 1159580);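 note: tested at 20 µM; growth read once vehicle control cultures reached saturation at 30 °C; 1 = growth at the plate median or of vehicle wells; lower values mean less growth of the strain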
Details: S. cerevisiae deletion strains, growth OD

Measured: normalized growth

COc1ccc(C2Sc3ccccc3N(CCN(C)C)C(=O)C2OC(C)=O)cc1 (stereo not given)
inactive: locus YAL013W, strain DEP1, hits give low values 1 | locus YAL021C, strain ccr4, hits give low values 0.985 | locus YAL026C, strain drs2, hits give low values 0.969 | locus YAL030W, strain snc1, hits give low values 0.986 | locus YBL061C, strain skt5, hits give low values 0.987 | locus YBR009C, strain hhf1, hits give low values 1.01 | locus YBR021W, strain FUR4, hits give low values 1.04 | locus YBR023C, strain chs3, hits give low values 0.988 | locus YBR171W, strain sec66, hits give low values 0.966 | locus YBR229C, strain ROT2, hits give low values 1.01 | locus YBR231C, strain swc5, hits give low values 0.919 | locus YBR279W, strain paf1, hits give low values 0.977 | locus YCL011C, strain gbp2, hits give low values 0.971 | locus YCL016C, strain dcc1, hits give low values 0.999 | locus YCL029C, strain bik1, hits give low values 1.03 | locus YCL069W, strain vba3, hits give low values 0.975 | locus YCR088W, strain abp1, hits give low values 0.979 | locus YDL005C, strain med2, hits give low values 0.953 | locus YDL035C, strain GPR1, hits give low values 1.02 | locus YDL040C, strain nat1, hits give low values 0.975 | locus YDL074C, strain BRE1, hits give low values 1.04 | locus YDL101C, strain DUN1, hits give low values 1.01 | locus YDL134C, strain PPH21, hits give low values 1.01 | locus YDL185W, strain tfp1, hits give low values 1.04 | locus YDL192W, strain arf1, hits give low values 1.04 | locus YDR001C, strain nth1, hits give low values 0.949 | locus YDR069C, strain doa4, hits give low values 0.963 | locus YDR101C, strain arx1, hits give low values 1.03 | locus YDR137W, strain rgp1, hits give low values 1.01 | locus YDR150W, strain NUM1, hits give low values 1.01 | locus YDR159W, strain sac3, hits give low values 0.981 | locus YDR162C, strain NBP2, hits give low values 1.01 | locus YDR195W, strain ref2 0.923 | locus YDR297W, strain sur2, hits give low values 0.989 | locus YDR318W, strain mcm21, hits give low values 1.03 | locus YDR334W, strain swr1, hits give low values 0.917 | locus YDR335W, strain msn5, hits give low values 0.943 | locus YDR388W, hits give low values 1.03 | locus YDR392W, strain spt3, hits give low values 1.02 | locus YDR502C, strain sam2, hits give low values 1.03 | locus YEL003W, strain gim4, hits give low values 0.978 | locus YEL037C, strain rad23, hits give low values 0.97 | locus YEL061C, strain CIN8 (second series), hits give low values 0.943 | locus YEL061C, strain CIN8, hits give low values 1.01 | locus YER015W, strain faa2, hits give low values 0.962 | locus YER016W, strain bim1, hits give low values 0.993 | locus YER110C, hits give low values 1.05 | locus YER111C, strain swi4, hits give low values 0.953 | locus YER155C, strain BEM2 (second series), hits give low values 0.986 | locus YER155C, strain BEM2, hits give low values 1.01 | locus YER167W, strain BCK2, hits give low values 1.03 | locus YFR010W, strain ubp6, hits give low values 0.938 | locus YGL078C, strain dbp3, hits give low values 1.03 | locus YGL086W, strain mad1, hits give low values 1.02 | locus YGL167C, strain pmr1, hits give low values 1.01 | locus YGL173C, strain kem1, hits give low values 1.01 | locus YGL227W, strain vid30, hits give low values 0.984 | locus YGL240W, strain doc1, hits give low values 0.983 | locus YGL248W, strain PDE1, hits give low values 1.01 | locus YGL253W, strain hxk2, hits give low values 0.959 | locus YGR078C, strain PAC10, hits give low values 1.01 | locus YGR135W, strain pre9, hits give low values 1.02 | locus YGR229C, strain SMI1, hits give low values 1.05 | locus YGR252W, strain gcn5, hits give low values 1.06 | locus YHR013C, strain ard1, hits give low values 0.979 | locus YHR027C, strain rpn1, hits give low values 0.977 | locus YHR030C, strain SLT2, hits give low values 1.01 and 1.04 | locus YHR079C, strain IRE1 (second series), hits give low values 1.03 | locus YHR079C, strain IRE1, hits give low values 1.01 | locus YHR094C, strain hxt1, hits give low values 1.03 | locus YHR129C, strain ARP1, hits give low values 1.01 | locus YHR142W, strain chs7, hits give low values 0.972 | locus YHR200W, strain rpn10, hits give low values 1.04 | locus YIL066C, strain RNR3, hits give low values 1.01 | locus YIL073C, strain SPO22, hits give low values 1.12 | locus YIL125W, strain kgd1, hits give low values 1.03 | locus YIR030C, strain dcg1, hits give low values 1.04 | locus YJL092W, strain hpr5, hits give low values 0.99 | locus YJL095W, strain BCK1 (second series), hits give low values 0.973 | locus YJL095W, strain BCK1, hits give low values 1.03 and 1.01 | locus YJL115W, strain asf1, hits give low values 0.949 | locus YJL129C, strain trk1, hits give low values 0.925 | locus YJL134W, strain LCB3, hits give low values 1 | locus YJL154C, strain vps35, hits give low values 0.982 | locus YJL164C, strain tpk1, hits give low values 0.996 | locus YJL166W, strain qcr8, hits give low values 0.986 | locus YJL168C, strain set2, hits give low values 1.04 | locus YJL187C, strain SWE1 (second series), hits give low values 1.01 | locus YJR066W, strain TOR1, hits give low values 0.942 | locus YJR075W, strain HOC1, hits give low values 1.02
